Laboratory results published in the supplement of paper PMC6089552.
Hit rate of the full screen: of about 3,200 compounds, about 300 (9.4%) showed activity. This is one part of a sample in which actives are shown more often than they occur.

Tested on: A673/TR/shEF
Experiment: cell viability (LOESS-normalised, relative to median of negative controls) (log2 ratio); higher = more viable cells (less compound effect), active = hit call of the paper (over 3 MAD below the median)
Details: treatment time: 72 h
Procedure, shortened: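 Viability of A673/TR/shEF Ewing sarcoma cells was determined by CellTiter-Glo luminescence. The cells, at 1,500 per well in 384-well plates, were grown with or without doxycycline from 24 h before compound addition to switch on EWS-FLI1 shRNA knockdown, then exposed for three days to library compounds at two or more concentrations or to DMSO controls. Signals were LOESS-corrected plate by plate, normalised to the negative-control median and log2-transformed.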

[1] = 0.25 µM, library screen: screen1, EWS-FLI1 expression: high (no doxycycline)
[2] = 0.25 µM, library screen: screen1, EWS-FLI1 expression: low (doxycycline-induced shRNA knockdown)
[3] = 2.5 µM, library screen: screen1, EWS-FLI1 expression: high (no doxycycline)
[4] = 2.5 µM, library screen: screen1, EWS-FLI1 expression: low (doxycycline-induced shRNA knockdown)
[5] = 0.25 µM, library screen: screen2, EWS-FLI1 expression: high (no doxycycline)
[6] = 0.25 µM, library screen: screen2, EWS-FLI1 expression: low (doxycycline-induced shRNA knockdown)
[7] = 2.5 µM, library screen: screen2, EWS-FLI1 expression: high (no doxycycline)
[8] = 2.5 µM, library screen: screen2, EWS-FLI1 expression: low (doxycycline-induced shRNA knockdown)

Measured: cell viability (log2)

Clc1ccc(Cl)cc1
inactive: [1] 0.0995 | [2] 0.0885 | [3] 0.0618 | [4] 0.0905

C[C@@H]1CC[C@H]2[C@@H](C)C(=O)O[C@@H]3OC4(C)CC[C@@H]1[C@]32OO4
inactive: [1] 0.0266 | [2] 0.0821 | [3] 0.0419 | [4] -0.14

COC1C(O)C(O[C@H]2CC[C@]3(C=O)C4C(CC[C@]3(O)C2)[C@@]2(O)CC[C@H](C3=CC(=O)OC3)[C@@]2(C)C[C@H]4OC(C)=O)OC(C)C1OC(C)=O (some centres not stated)
inactive: [1] 0.109 | [2] 0.146 | [3] 0.0847 | [4] 0.082

CN1C2CCC1CC(OC(=O)C(CO)c1ccccc1)C2 (configuration not stated)
inactive: [5] 0.252 | [6] 0.166 | [7] 0.123 | [8] 0.223

CC(=O)Oc1ccc(C=Cc2cc(OC(C)=O)cc(OC(C)=O)c2)cc1
inactive: [1] 0.101 | [2] 0.0764 | [3] 0.00309 | [4] 0.228

O.O=C1OC2(c3cc(Br)c([O-])cc3Oc3c2cc(Br)c([O-])[c]3[Hg])c2ccccc21.[Na+].[Na+] (configuration not stated)
inactive: [1] 0.113 | [2] 0.0666 | [3] 0.139 | [4] 0.132

C=CCN1C[C@@H](C)N([C@H](c2ccc(C(=O)N(CC)CC)cc2)c2cccc(OC)c2)C[C@@H]1C
inactive: [5] 0.0848 | [6] 0.0464 | [7] 0.222 | [8] 0.00445

C/C=C/c1ccc2c(c1)OCO2
inactive: [1] 0.0443 | [2] -0.0135 | [3] 0.1 | [4] 0.0835

C/C=C(/C)C(=O)O[C@H]1CC[C@@]2(C)[C@@H]3CC[C@H]4[C@]5(O)C[C@H](O)[C@@]6(O)[C@@H](CN7C[C@@H](C)CC[C@H]7[C@@]6(C)O)[C@]5(O)C[C@@]42O[C@]13O
inactive: [1] 0.0954 | [2] 0.0385 | [3] 0.186 | [4] -0.0784

COc1cc2c(cc1OC)[C@@]13CCN4CC5=CCO[C@H]6CC(=O)N2[C@H]1[C@H]6[C@H]5C[C@H]43
inactive: [1] 0.0057 | [2] 0.0368 | [3] 0.098 | [4] -0.0757

C[C@@H]1O[C@@H](O[C@H]2C[C@@H](O)[C@]3(CO)[C@H]4[C@H](O)C[C@]5(C)[C@@H](C6=CC(=O)OC6)CC[C@]5(O)[C@@H]4CC[C@]3(O)C2)[C@H](O)[C@H](O)[C@H]1O
active: [1] -2.32 | [2] -1.95 | [5] -0.747 | [6] -0.523 | [3] -3.06 | [4] -3.54 | [7] -4.02 | [8] -3.81

CC(=O)OCC1=C(C(=O)O)N2C(=O)[C@@H](NC(=O)CCCC(N)C(=O)O)C2SC1 (some centres not stated)
inactive: [1] 0.128 | [2] 0.143 | [3] 0.14 | [4] -0.0301

Nc1ncnc2c1ncn2C1OC2COP(O)(=S)OC2C1O (configuration not stated)
inactive: [5] 0.0926 | [6] 0.132 | [7] 0.0861 | [8] 0.0676

CO[C@H]1C[C@H](O[C@H]2CCC3(C=O)C4CCC5(C)C(C6=CC(=O)OC6)CCC5(O)C4CC[C@]3(O)C2)O[C@H](C)[C@H]1O (some centres not stated)
active: [1] -0.95 | [2] -1.15 | [3] -3.9 | [4] -3.2

C#CCOC(=O)C1=CCCN(C)C1
inactive: [5] 0.0844 | [6] 0.129 | [7] 0.0951 | [8] 0.11

CCCCCCCCCCCCCCCC[n+]1ccccc1
inactive: [1] 0.0178 | [2] -0.00413
active: [3] -1.66 | [4] -2.21

COC1C[C@H](O[C@H]2CC[C@]3(C)C4CC[C@]5(C)[C@@H](C6=CC(=O)OC6)CC[C@]5(O)C4CC[C@]3(O)C2)OC(C)[C@H]1O (some centres not stated)
active: [1] -0.209 | [2] -0.262 | [3] -3.79 | [4] -2.17

CC1O[C@H](O[C@H]2C[C@@H](O)[C@]3(CO)C4C(O)C[C@]5(C)C(C6COC(=O)C6)CC[C@]5(O)C4CC[C@]3(O)C2)C(O)C(O)[C@H]1O (some centres not stated)
inactive: [5] 0.151 | [6] 0.0734 | [7] 0.15 | [8] 0.134

CC[C@@H](C)C(=O)O[C@H]1[C@H](O)[C@H]2[C@@H](CN3C[C@@H](C)CC[C@H]3[C@@]2(C)O)[C@@H]2C[C@]34O[C@]5(O)[C@@H](OC(=O)[C@@](C)(O)CC)CC[C@@]3(C)[C@@H]5[C@@H](OC(C)=O)[C@@H](OC(C)=O)[C@H]4[C@@]21O
inactive: [1] -0.0817 | [2] -0.0114 | [3] 0.16 | [4] -0.013

O=c1cccc2n1C[C@@H]1CNC[C@H]2C1
inactive: [1] 0.0148 | [2] -0.00559 | [3] 0.016 | [4] 0.0651

CC(C)[C@H]1CN[C@H](C(=O)O)[C@H]1CC(=O)O
inactive: [5] 0.0705 | [6] 0.0959 | [7] 0.0874 | [8] 0.0543

C[C@@H]1O[C@@H](O[C@H]2CC[C@]3(C=O)[C@H]4CC[C@]5(C)[C@@H](C6=CC(=O)OC6)CC[C@]5(O)[C@@H]4CC[C@]3(O)C2)[C@H](O)[C@H](O)[C@H]1O
active: [3] -3.36 | [4] -3.89
inactive: [1] 0.0221 | [2] 0.0427

COc1ccc(C[C@H]2NC[C@H](O)[C@H]2OC(C)=O)cc1
active: [1] -0.49 | [2] -0.228 | [3] -2.24 | [4] -1.04

CNc1ccc2oc(C[C@@H]3OC4(CC[C@@H]3C)O[C@H](C(C)C(=O)c3ccc[nH]3)[C@H](C)C[C@H]4C)nc2c1C(=O)O (some centres not stated)
active: [5] -0.082 | [7] -0.175
inactive: [1] 0.111 | [2] 0.0323 | [6] 0.0959 | [3] -0.0263 | [4] -1.11 | [8] 0.1

C[C@]12C=CC(=O)C=C1CC[C@@H]1[C@@H]2CC[C@]2(C)C(=O)CC[C@@H]12
inactive: [1] 0.0143 | [2] 0.0386 | [3] -0.0049 | [4] 0.0547

C=CCN1CCc2cccc3c2[C@H]1Cc1ccc(O)c(O)c1-3
inactive: [5] 0.199 | [6] 0.00481 | [7] 0.133 | [8] 0.0436
